Assay results as given in PubChem BioAssay (EPA / NIEHS).
Calls of active or inactive are those of the source. How the source made its calls: active means hit-call score of the fitted dose curve at least 0.9, where 1 is the maximum; inactive means score below 0.9.

Columns and labels:
[1] = ATG_CRE_CIS: Attagene CIS-FACTORIAL HepG2 Assay for human cAMP Responsive Element (CRE) binding protein 3 (AID 2282926); details: HepG2 CRE cis-reporter, Attagene multiplexed mRNA; actives raise or lower the signal
In short: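 We dosed HepG2 cells bearing multiple cis-promoter reporter units for 24 h and measured reporter mRNA by RT-PCR with capillary electrophoresis detection. Bidirectional concentration-response fitting used DMSO as negative control.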

[2] = biological target: CCAAT/enhancer-binding protein beta (Homo sapiens) (UniProt P17676); assay: ATG_C_EBP_CIS: Attagene CIS-FACTORIAL HepG2 Assay for human CCAAT/Enhancer Binding Protein (C/EBP) beta (AID 2282927); details: HepG2 Attagene cis-factorial transcription factor reporter; actives raise or lower the signal
Chain of CCAAT/enhancer-binding protein beta (Homo sapiens) (P17676 whole entry, looked up, the tested form may be a part): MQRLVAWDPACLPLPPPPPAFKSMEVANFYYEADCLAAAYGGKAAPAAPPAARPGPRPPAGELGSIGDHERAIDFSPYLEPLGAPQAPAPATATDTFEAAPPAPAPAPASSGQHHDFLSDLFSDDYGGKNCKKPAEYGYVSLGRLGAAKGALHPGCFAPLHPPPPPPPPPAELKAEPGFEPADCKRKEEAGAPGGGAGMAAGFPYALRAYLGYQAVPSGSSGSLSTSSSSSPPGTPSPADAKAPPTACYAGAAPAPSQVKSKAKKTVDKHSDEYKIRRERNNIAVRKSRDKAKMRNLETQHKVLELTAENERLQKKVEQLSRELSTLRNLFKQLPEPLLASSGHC
In short: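 Chemical-treated HepG2 cells (24 h) bearing cis-regulated reporter constructs were processed for total RNA, then reverse transcription, PCR amplification, fluorescent primer extension and fragment analysis; gain- and loss-of-signal were fitted against DMSO.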

[3] = ATG_CMV_CIS: Attagene CIS-FACTORIAL HepG2 Assay for human CMV (Internal Marker) (AID 2282928); details: HepG2 CMV promoter reporter, transcription factor profiling; actives raise or lower the signal;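 further: endpoint acts as a background internal control marker rather than a target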
In short: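 HepG2 cells transiently transfected with multiple cis-regulated reporter units; 24 h compound exposure. Reporter mRNA quantified by RT-PCR, 6-FAM primer-extension labeling, HpaI digestion and capillary electrophoresis; bidirectional fitting against DMSO baseline.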

[4] = ATG_DR4_LXR_CIS: Attagene CIS-FACTORIAL HepG2 Assay for human Liver X Receptor (LXR), DR4 submotif (AID 2282929); details: HepG2 Attagene DR4 cis-reporter, mRNA transcription; actives raise or lower the signal
In short: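 Fluorescence intensity of labelled reporter cDNA fragments, separated by capillary electrophoresis, gives the signal. HepG2 cells bearing cis-regulated reporter constructs were treated 24 h; activity fitted bidirectionally relative to DMSO negative control.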

[5] = biological target: Aryl hydrocarbon receptor (Homo sapiens) (UniProt P35869); assay: ATG_Ahr_CIS: Attagene CIS-FACTORIAL HepG2 Assay for human Aryl Hydrocarbon Receptor (Ahr) (AID 2282930); details: HepG2 AhR cis-factorial reporter transcription; actives raise or lower the signal
Chain of Aryl hydrocarbon receptor (Homo sapiens) (P35869 whole entry, looked up): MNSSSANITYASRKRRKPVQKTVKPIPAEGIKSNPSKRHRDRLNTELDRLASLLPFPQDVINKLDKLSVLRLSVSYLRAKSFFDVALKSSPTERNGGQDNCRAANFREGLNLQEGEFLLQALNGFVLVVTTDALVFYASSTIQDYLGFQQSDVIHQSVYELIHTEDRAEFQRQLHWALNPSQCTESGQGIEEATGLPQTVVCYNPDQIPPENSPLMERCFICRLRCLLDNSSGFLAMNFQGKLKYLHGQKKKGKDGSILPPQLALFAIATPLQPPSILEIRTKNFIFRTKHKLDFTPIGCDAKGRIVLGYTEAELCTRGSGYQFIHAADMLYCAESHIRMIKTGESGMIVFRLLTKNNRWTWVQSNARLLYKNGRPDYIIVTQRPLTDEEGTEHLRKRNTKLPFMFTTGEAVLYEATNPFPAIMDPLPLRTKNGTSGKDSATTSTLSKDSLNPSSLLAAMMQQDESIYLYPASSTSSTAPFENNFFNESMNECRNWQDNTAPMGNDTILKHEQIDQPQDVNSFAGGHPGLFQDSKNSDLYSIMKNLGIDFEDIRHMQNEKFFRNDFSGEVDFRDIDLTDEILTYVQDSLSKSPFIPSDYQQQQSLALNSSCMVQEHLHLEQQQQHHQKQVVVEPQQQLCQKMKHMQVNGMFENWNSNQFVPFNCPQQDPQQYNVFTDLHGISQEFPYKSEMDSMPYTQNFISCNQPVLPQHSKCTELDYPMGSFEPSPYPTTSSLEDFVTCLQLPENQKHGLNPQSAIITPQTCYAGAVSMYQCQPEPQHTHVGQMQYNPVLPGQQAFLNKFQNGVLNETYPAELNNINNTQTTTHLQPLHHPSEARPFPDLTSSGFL
In short: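 Following 24 h of chemical dosing, transfected HepG2 liver cells with cis-driven reporter units were lysed for RNA; reporter mRNA was quantified via RT-PCR and capillary electrophoresis, and responses fitted bidirectionally from DMSO.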

[6] = ATG_AP_1_CIS: Attagene CIS-FACTORIAL HepG2 Assay for human Activator Protein 1 (AP-1) (AID 2282931); details: HepG2 Attagene cis-factorial AP-1 reporter mRNA; actives raise or lower the signal
In short: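 Multiplexed HepG2 reporter assay, 24 h dosing. mRNA induction detected by RT-PCR plus capillary electrophoresis. Activity fitted in both directions against DMSO.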

[7] = ATG_AP_2_CIS: Attagene CIS-FACTORIAL HepG2 Assay for human Activator Protein 2 (AP-2) (AID 2282932); details: HepG2 AP-2 cis-reporter, Attagene transcription factor profiling; actives raise or lower the signal
In short: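 Bidirectional curve fitting against DMSO was applied to reporter mRNA signals from HepG2 cells 24 h after dosing. Cis-promoter reporter units, transiently transfected, were read by RT-PCR plus capillary electrophoresis.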

[8] = ATG_BRE_CIS: Attagene CIS-FACTORIAL HepG2 Assay for human Bone Morphogenetic Protein (BMP) Response Element (BRE) (AID 2282933); details: HepG2 BMP response element reporter, Attagene transcription factor profiling; actives raise or lower the signal
In short: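 Fluorescence-labelled reporter cDNA fragments, separated by capillary electrophoresis, gave the signal for this component of a 52-readout multiplex. HepG2 cells were transfected, exposed to chemicals for 24 h, and compared with DMSO using bidirectional fitting.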

[9] = biological target: Retinoic acid receptor alpha (Homo sapiens) (UniProt P10276); assay: ATG_DR5_RAR_CIS: Attagene CIS-FACTORIAL HepG2 Assay for human Retinoic Acid Receptor Alpha (RARE), DR5 submotif (AID 2282934); details: HepG2 Attagene cis-factorial RARE DR5 reporter, mRNA; actives raise or lower the signal
Chain of Retinoic acid receptor alpha (Homo sapiens) (P10276 whole entry, looked up): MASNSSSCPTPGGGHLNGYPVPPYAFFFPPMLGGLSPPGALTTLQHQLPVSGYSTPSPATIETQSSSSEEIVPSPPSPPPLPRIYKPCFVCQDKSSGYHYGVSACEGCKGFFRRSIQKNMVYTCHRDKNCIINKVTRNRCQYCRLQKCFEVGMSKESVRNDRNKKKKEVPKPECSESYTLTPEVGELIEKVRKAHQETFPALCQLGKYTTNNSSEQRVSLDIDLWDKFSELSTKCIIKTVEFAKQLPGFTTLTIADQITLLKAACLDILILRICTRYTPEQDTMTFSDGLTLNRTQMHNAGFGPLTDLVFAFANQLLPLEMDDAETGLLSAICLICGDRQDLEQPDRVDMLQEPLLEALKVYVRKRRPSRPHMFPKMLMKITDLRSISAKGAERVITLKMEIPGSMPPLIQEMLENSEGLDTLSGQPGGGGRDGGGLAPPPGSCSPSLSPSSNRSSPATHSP
In short: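 Transfected HepG2 reporter cells are exposed to chemicals for 24 h. Then RNA is extracted and the DR5 element reporter transcript is measured by RT-PCR and capillary electrophoresis, with bidirectional curve fitting relative to DMSO.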

[10] = biological target: Transcription factor E2F1 (Homo sapiens) (UniProt Q01094); assay: ATG_E2F_CIS: Attagene CIS-FACTORIAL HepG2 Assay for human E2F Transcription Factor 1 (AID 2282935); details: HepG2 Attagene cis-reporter, E2F reporter RNA transcripts; actives raise or lower the signal
Chain of Transcription factor E2F1 (Homo sapiens) (Q01094 whole entry, looked up): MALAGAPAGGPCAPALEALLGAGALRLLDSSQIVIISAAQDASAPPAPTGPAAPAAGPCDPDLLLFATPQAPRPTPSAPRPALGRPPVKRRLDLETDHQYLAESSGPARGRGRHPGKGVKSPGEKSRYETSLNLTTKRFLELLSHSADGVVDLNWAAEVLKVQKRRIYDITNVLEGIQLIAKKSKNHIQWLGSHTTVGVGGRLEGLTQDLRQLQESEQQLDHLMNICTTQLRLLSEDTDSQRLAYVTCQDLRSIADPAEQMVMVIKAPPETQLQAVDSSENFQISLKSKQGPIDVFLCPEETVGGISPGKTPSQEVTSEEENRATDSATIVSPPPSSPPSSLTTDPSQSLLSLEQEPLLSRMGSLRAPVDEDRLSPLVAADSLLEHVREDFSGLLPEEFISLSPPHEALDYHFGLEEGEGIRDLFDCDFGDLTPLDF
In short: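 Multiplexed cis-reporter assay: HepG2, transient transfection, 24 h dosing, mRNA quantitation by labeled RT-PCR and CE.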

Compound	outcome [1]	outcome [2]	outcome [3]	outcome [4]	outcome [5]	outcome [6]	outcome [7]	outcome [8]	outcome [9]	outcome [10]	AC50 [5]
CCNCCO	inactive	inactive	inactive	inactive	inactive	inactive	inactive	inactive	inactive	inactive	–
C=C(C)CNCC	inactive	inactive	inactive	inactive	inactive	inactive	inactive	inactive	inactive	inactive	–
CC(=O)O[C@@H]1C[C@@H]2CC[C@@]1(C)C2(C)C	inactive	inactive	inactive	inactive	inactive	inactive	inactive	inactive	inactive	inactive	–
COC(=O)c1ccc(C)cc1C1=NC(C)(C(C)C)C(=O)N1 (configuration not stated) (tested in a mixture with another compound)	inactive	inactive	inactive	inactive	inactive	inactive	inactive	inactive	inactive	inactive	–
[O-]n1ccccc1=S.[O-]n1ccccc1=S.[Zn+2]	inactive	inactive	inactive	inactive	inactive	inactive	inactive	inactive	inactive	inactive	–
CCC1CCCCC1	inactive	inactive	inactive	inactive	inactive	inactive	inactive	inactive	inactive	inactive	–
CC(C)CCOC(=O)c1ccccc1	inactive	inactive	inactive	inactive	inactive	inactive	inactive	inactive	inactive	inactive	–
CC=Cc1ccc(OCC)c(O)c1	inactive	inactive	inactive	inactive	–	inactive	inactive	inactive	inactive	inactive	11.3 µM (active)
COCCOC(=O)c1ccccc1C(=O)OCCOC	inactive	inactive	inactive	inactive	inactive	inactive	inactive	inactive	–	inactive	–
CN1C(=O)c2ccccc2C1=O	inactive	inactive	inactive	inactive	inactive	inactive	inactive	inactive	–	inactive	–
c1ccc2cc(Nc3ccc(Nc4ccc5ccccc5c4)cc3)ccc2c1	inactive	inactive	inactive	inactive	–	inactive	inactive	inactive	inactive	inactive	4 µM (active)
OCC(O)c1ccccc1 (configuration not stated)	inactive	inactive	inactive	inactive	inactive	inactive	inactive	inactive	inactive	inactive	–
CCCCCC(=O)CC	inactive	inactive	inactive	inactive	inactive	inactive	inactive	inactive	–	inactive	–
